The supplement of paper PMC6089552
Hit rate of the full screen: of about 3,200 compounds, about 300 (9.4%) showed activity. This is one part of a sample in which actives are shown more often than they occur.

System: A673/TR/shEF
Assay: cell viability (LOESS-normalised, relative to median of negative controls) (log2 ratio); higher = more viable cells (less compound effect), active = hit call of the paper (over 3 MAD below the median)
Settings: treatment time: 72 h
How it was run: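 For three days, A673/TR/shEF Ewing sarcoma cells in 384-well plates (1,500 per well) were treated with library compounds at two or more concentrations or with DMSO controls, after doxycycline had been added or withheld 24 h beforehand to induce EWS-FLI1 shRNA knockdown. Viability was read by CellTiter-Glo luminescence on an Envision reader. The data were LOESS-corrected per plate, divided by the median of negative controls and log2-transformed.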

[1] = 0.25 µM, library screen: screen1, EWS-FLI1 expression: high (no doxycycline)
[2] = 0.25 µM, library screen: screen1, EWS-FLI1 expression: low (doxycycline-induced shRNA knockdown)
[3] = 0.25 µM, library screen: screen2, EWS-FLI1 expression: high (no doxycycline)
[4] = 0.25 µM, library screen: screen2, EWS-FLI1 expression: low (doxycycline-induced shRNA knockdown)
[5] = 2.5 µM, library screen: screen1, EWS-FLI1 expression: high (no doxycycline)
[6] = 2.5 µM, library screen: screen1, EWS-FLI1 expression: low (doxycycline-induced shRNA knockdown)
[7] = 2.5 µM, library screen: screen2, EWS-FLI1 expression: high (no doxycycline)
[8] = 2.5 µM, library screen: screen2, EWS-FLI1 expression: low (doxycycline-induced shRNA knockdown)
[9] = 0.103 µM, library screen: screen3, EWS-FLI1 expression: high (no doxycycline)
[10] = 0.103 µM, library screen: screen3, EWS-FLI1 expression: low (doxycycline-induced shRNA knockdown)
[11] = 0.308 µM, library screen: screen3, EWS-FLI1 expression: high (no doxycycline)
[12] = 0.308 µM, library screen: screen3, EWS-FLI1 expression: low (doxycycline-induced shRNA knockdown)
[13] = 0.926 µM, library screen: screen3, EWS-FLI1 expression: high (no doxycycline)
[14] = 0.926 µM, library screen: screen3, EWS-FLI1 expression: low (doxycycline-induced shRNA knockdown)
[15] = 2.8 µM, library screen: screen3, EWS-FLI1 expression: high (no doxycycline)
[16] = 2.8 µM, library screen: screen3, EWS-FLI1 expression: low (doxycycline-induced shRNA knockdown)
[17] = 8.3 µM, library screen: screen3, EWS-FLI1 expression: high (no doxycycline)
[18] = 8.3 µM, library screen: screen3, EWS-FLI1 expression: low (doxycycline-induced shRNA knockdown)
[19] = 25 µM, library screen: screen3, EWS-FLI1 expression: high (no doxycycline)
[20] = 25 µM, library screen: screen3, EWS-FLI1 expression: low (doxycycline-induced shRNA knockdown)

Measured: cell viability (log2)

O=C(O)/C=C1/CCCc2ccccc2C1O (stereo not drawn)
inactive: [1] 0.0671 | [2] 0.163 | [3] 0.165 | [4] 0.0537 | [5] 0.139 | [6] 0.187 | [7] 0.071 | [8] 0.0654

CC(=O)O[C@@H]1CC2C(C)(C)[C@H](O)C=C[C@]2(C)C2CC[C@@]3(C)[C@H](c4ccoc4)OC(=O)C4OC43[C@@]21C (stereo partly drawn)
inactive: [1] 0.000168 | [2] 0.0262 | [5] 0.0677 | [6] 0.0357

Cc1c(C(=O)O)c(O)cc2c1C(=O)c1c(O)c([C@@H]3O[C@H](CO)[C@@H](O)[C@H](O)[C@H]3O)c(O)c(O)c1C2=O
inactive: [1] 0.057 | [2] 0.112 | [5] 0.0928 | [6] 0.184

Cc1ccc2nc(NC3=NC(CC(=O)O)C(=O)N3)nc(C)c2c1 (stereo not drawn)
inactive: [1] 0.016 | [2] -0.0194 | [5] 0.0679 | [6] -0.193

CCOc1cccc(=O)c2c(C)[nH]c(C)c12
inactive: [1] 0.0528 | [2] 0.134 | [5] 0.0744 | [6] 0.088

CC1=C2C(O)C(=O)OC3CC4C(C)(C)C(=O)CCC4(C)C(CC1)C23C (stereo not drawn)
inactive: [1] 0.149 | [2] 0.0333 | [5] 0.0817 | [6] 0.166

CO/N=C(\C(=O)N[C@@H]1C(=O)N2C(C(=O)O)=C(CSc3nc(=O)c(=O)[nH]n3C)CS[C@H]12)c1csc(N)n1
inactive: [1] 0.112 | [2] 0.0388 | [3] 0.21 | [4] 0.115 | [5] 0.082 | [6] 0.12 | [7] 0.149 | [8] 0.12

CC(=O)Oc1c(Cl)c(C)c2c(c1Cl)OC(=O)c1c(C)c(Cl)c(OC(C)=O)c(Cl)c1O2
inactive: [1] 0.0776 | [2] 0.0649 | [5] 0.0636 | [6] -0.0345

CC1(C)C=Cc2c(cc3occ(-c4ccc5c(c4)OCO5)c(=O)c3c2O)O1
inactive: [2] 0.0822 | [5] 0.0137 | [6] 0.0314
active: [1] -0.098

COc1c(-c2coc3cc4c(cc3c2=O)CC(O)C(C)(C)O4)ccc2c1C=CC(C)(C)O2 (stereo not drawn)
inactive: [1] 0.0473 | [2] 0.0244 | [5] 3e-05 | [6] 0.094

O=c1c(-c2ccc3c(c2)OCO3)coc2cc(O)ccc12
inactive: [1] 0.113 | [2] 0.0865 | [5] 0.149 | [6] -2.91

COc1c2c(cc3occ(-c4ccc5c(c4)OCO5)c(=O)c13)OC(C)(C)C=C2
active: [1] -0.144
inactive: [2] 0.05 | [5] 0.0889 | [6] 0.0736

COc1cc2c(cc1-c1coc3c4c(ccc3c1=O)OC(C)(C)C=C4)OCO2
inactive: [1] 0.0979 | [2] 0.0365 | [5] 0.112 | [6] 0.0354

CC(C)=CCc1c2c(c3occ(-c4ccc(O)c(O)c4)c(=O)c3c1O)C=CC(C)(C)O2
inactive: [1] 0.131 | [2] 0.0868 | [5] 0.0962 | [6] 0.19

COc1cc2c3cc1Oc1c(OC)c(OC)cc4c1C(Cc1ccc(O)c(c1)Oc1ccc(cc1)CC3N(C)CC2)N(C)CC4 (stereo not drawn)
inactive: [1] 0.135 | [2] 0.0489 | [5] 0.126 | [6] -0.0746

CSCCC(N)C(=O)NC(CC(C)C)C(=O)NC(Cc1ccccc1)C(=O)O (stereo not drawn)
inactive: [1] 0.145 | [2] -0.00633 | [5] 0.123 | [6] 0.0328

O=c1cc(N2CCOCC2)oc2c(-c3ccccc3)cccc12
active: [5] -0.134 | 25 µM, library screen: screen1, EWS-FLI1 expression: high (no doxycycline) -0.489 | 25 µM, library screen: screen1, EWS-FLI1 expression: low (doxycycline-induced shRNA knockdown) -0.462
inactive: 0.025 µM, library screen: screen1, EWS-FLI1 expression: high (no doxycycline) 0.213 | 0.025 µM, library screen: screen1, EWS-FLI1 expression: low (doxycycline-induced shRNA knockdown) 0.0453 | [1] 0.204 | [2] 0.0333 | [3] 0.135 | [4] 0.11 | [6] 0.0932 | [7] 0.15 | [8] 0.0123

O=c1cc(-c2ccccc2)oc2c(O)c(O)ccc12
inactive: [1] 0.189 | [2] -0.0108 | [5] 0.128 | [6] 0.0489

O=c1cc(-c2cccc3c2Sc2ccccc2S3)oc(N2CCOCC2)c1
inactive: [9] 0.00625 | [10] 0.00883 | [11] -0.0309 | [12] 0.0146 | [13] 0.0133 | [14] 0.00404 | [15] 0.0162 | [16] 0.0289 | [17] -0.0501 | [18] 0.00607 | [19] 0.0363 | [20] -0.0432

CC(C)CCC[C@@H](C)[C@H]1CC[C@H]2[C@@H]3CC[C@@H]4C[C@H](O)CC[C@]4(C)[C@H]3CC[C@]12C
inactive: [1] 0.108 | [2] 0.0181 | [5] 0.105 | [6] 0.0609

CC1CCC2(OC1)OC1CC3C4CCC5C[C@@H](O)CCC5(C)C4=CCC3(C)C1[C@@H]2C (stereo partly drawn)
inactive: [1] 0.0912 | [2] 0.0387 | [5] 0.0505 | [6] 0.0779

CCCCCCCCCCCCCCCC(=O)NCC(COP(=O)([O-])OCC[N+](C)(C)C)OC (stereo not drawn)
inactive: [3] 0.14 | [4] 0.124 | [7] 0.166 | [8] 0.0176

CCC(=O)c1ccc2c(c1)N(CC(C)N(C)C)c1ccccc1S2 (stereo not drawn)
inactive: [1] 0.0889 | [2] 0.155 | [5] 0.168 | [6] 0.297

Cn1cnc([N+](=O)[O-])c1Sc1ncnc2nc[nH]c12
active: 25 µM, library screen: screen2, EWS-FLI1 expression: high (no doxycycline) -0.337
inactive: 0.025 µM, library screen: screen2, EWS-FLI1 expression: high (no doxycycline) 0.138 | 0.025 µM, library screen: screen2, EWS-FLI1 expression: low (doxycycline-induced shRNA knockdown) 0.0997 | [1] 0.0615 | [2] 0.0765 | [3] 0.159 | [4] 0.0607 | [5] -0.0254 | [6] 0.161 | [7] -0.0273 | [8] 0.0557 | 25 µM, library screen: screen2, EWS-FLI1 expression: low (doxycycline-induced shRNA knockdown) 0.03

COc1cc(OC)c(C2NC(=S)NC(C)=C2C(=O)Nc2cccc(Cl)c2)cc1OC (stereo not drawn)
inactive: [1] 0.0501 | [2] 0.0639 | [5] 0.0887 | [6] 0.0905

NS(=O)(=O)c1ccc(-c2ccc(/C=C3/SC(=S)N(C4CCCCC4)C3=O)o2)cc1
inactive: [1] 0.109 | [2] 0.0623 | [5] 0.167 | [6] -0.0331

CC(=O)O[C@H]1C(=O)[C@@]2(C)[C@H]([C@H](OC(=O)c3ccccc3)[C@]3(O)C[C@H](OC(=O)[C@H](O)[C@@H](NC(=O)c4ccccc4)c4ccccc4)C(C)=C1C3(C)C)[C@]1(OC(C)=O)CO[C@@H]1C[C@@H]2O
active: [9] -2.57 | [10] -0.853 | [1] -3.63 | [2] -1.46 | [3] -2.49 | [4] -0.868 | [11] -2.24 | [12] -0.787 | [13] -2.68 | [14] -0.947 | [5] -4.22 | [6] -1.51 | [7] -2.93 | [8] -1 | [15] -2.59 | [16] -1.11 | [17] -2.75 | [18] -1.03 | [19] -2.68 | [20] -1.1

CC(=O)O[C@@]12CO[C@@H]1C[C@H](O)[C@@]1(C)C(=O)[C@H](O)C3=C(C)[C@@H](OC(=O)[C@H](O)[C@@H](NC(=O)OC(C)(C)C)c4ccccc4)C[C@@](O)([C@@H](OC(=O)c4ccccc4)[C@H]21)C3(C)C
active: [9] -2.68 | [10] -0.934 | [11] -2.8 | [12] -1.01 | [13] -2.92 | [14] -1.04 | [15] -2.83 | [16] -1.04 | [17] -2.98 | [18] -1.06 | [19] -2.84 | [20] -1.01

[Na+].[Na+].[Na+].[O]=[V]([O-])([O-])[O-]
inactive: [9] 0.0642 | [10] 0.11 | [11] -0.00412 | [12] 0.0414 | [13] 0.0791 | [14] 0.0822 | [15] 0.0816 | [16] 0.153 | [17] 0.102 | [18] 0.022 | [19] 0.0273 | [20] 0.0301

O=C(Nc1ccncc1)c1cc(-c2ccccc2)nc2ccccc12
inactive: [1] 0.0994 | [2] 0.0756 | [5] 0.0606 | [6] -0.00485

COC(=O)C[C@H]1C(C)(C)C(OC)=C2CC3=C4CC(=O)O[C@@H](c5ccoc5)[C@]4(C)CCC3[C@@]1(C)C2=O (stereo partly drawn)
inactive: [1] 0.0817 | [2] 0.1 | [5] 0.101 | [6] 0.109

Nc1ncnc2c1nc(Br)n2C1OC2COP(=O)(O)OC2C1O (stereo not drawn)
inactive: [3] 0.279 | [4] 0.0361 | [7] 0.103 | [8] 0.0822

CC1=C(/C=C/C(C)=C/C=C/C(C)=C/C=C/C=C(C)/C=C/C=C(C)/C=C/[C@@]23O[C@]2(C)C[C@@H](O)CC3(C)C)C(C)(C)C[C@H](O)C1
inactive: [1] 0.0858 | [2] 0.0984 | [5] 0.143 | [6] 0.132

COc1ccc2c(c1)[C@@]1(C)CCC(=O)C[C@@H]1CC2
inactive: [1] 0.0574 | [2] 0.0238 | [5] 0.0895 | [6] 0.0859

CC(C)c1ccc2c(c1)CCC1C(C)(CN)CCCC21C (stereo not drawn)
inactive: [1] 0.0133 | [2] -0.0819 | [5] 0.122 | [6] 0.00337

Fc1cccc(CN(C2=NCCN2)c2c(Cl)cccc2Cl)c1
inactive: [3] 0.243 | [4] 0.118 | [7] 0.138 | [8] 0.0968
